# Experimental data: PubChem BioAssay (NCATS)
# Values joined by “and” are separate entries in the source; they are usually repeats but may differ in a detail not shown here. Identical values can stand only once. Inconclusive results are not listed. A call without a number means that no potency is given here. Unmarked numbers belong to inactive results. Active and inactive are the calls of the source. Calls come from the whole dose curve; as a rule, active = well fitted curve in the direction sought with a large enough effect; inconclusive = small, poorly fitted or top-dose-only effect, or another doubt; inactive = no such curve, though single readings can be large; an effect the other way counts as inactive or inconclusive.
# Legend:
# [1] = Viability qHTS for spleen associated tyrosine kinase inhibitor (SYKi) naive MV4-11 cells (AID 1963823); note: nearly all actives have a fitted effect of over 40% in size
# Summary of the method: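 Luminescence from CellTiter-Glo, developed 10 min at room temperature, gave viability of MV4-11 cells never exposed to SYK inhibitor. Cells (500/well) had been incubated with compounds for 72 hr under standard culture conditions.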
# [2] = Viability qHTS for spleen associated tyrosine kinase inhibitor (SYKi) drug resistant MV4-11 cells (AID 1963824); note: nearly all actives have a fitted effect of over 35% in size
# Summary of the method: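 CellTiter-Glo luminescence, read 10 min after reagent addition, reports viability after a 72 hr compound exposure. Cells are an MV4-11 line made resistant to SYK inhibition, seeded at 500 per well onto compound-containing plates.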
# [3] = Quantitative highthroughput screen to assess conditional lethalithy of NOMO1 cells grown in RPMI1640 with untreated serum (RPMI+s) (AID 1963876); note: nearly all actives have a fitted effect of over 35% in size
# Summary of the method: (§1)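 Each medium arm—HPLM with 10% dialyzed FBS, or RPMI1640 with 5 mM glucose and 10% untreated or dialyzed FBS—was screened against an 11-point, 3-fold compound titration for 48 h at 37 °C, with CellTiter-Glo luminescence as endpoint.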
# [4] = Quantitative highthroughput screen to assess conditional lethalithy of NOMO1 cells grown in RPMI1640 with dialyzed fetal bovine serum (RPMI+ds) (AID 1963877); note: nearly all actives have a fitted effect of over 30% in size; for Viability: series mostly up to about 46 µM
# Summary of the method: as §1
# [5] = Quantitative highthroughput screen to assess conditional lethalithy of NOMO1 cells grown in Human Plasma-Like Medium with dialyzed fetal bovine serum (HPLM+ds) (AID 1963878); note: nearly all actives have a fitted effect of over 35% in size
# Summary of the method: as §1
# [6] = Quantitative highthroughput screen to assess conditional lethalithy of P12 Ichikawa cells grown in Human Plasma-Like Medium with dialyzed fetal bovine serum (HPLM+ds) (AID 1963879); conditions: Potency: viability; note: nearly all actives have a fitted effect of over 35% in size; for Viability: series mostly up to about 46 µM
# Summary of the method: as §1
# [7] = Quantitative highthroughput screen to assess conditional lethalithy of P12 Ichikawa cells grown in RPMI1640 with dialyzed fetal bovine serum (RPMI+ds) (AID 1963880); conditions: Potency: P12-Ichikawa viability; note: nearly all actives have a fitted effect of over 35% in size
# Summary of the method: as §1
# [8] = Quantitative highthroughput screen to assess conditional lethalithy of P12 Ichikawa cells grown in RPMI1640 with untreated serum (RPMI+s) (AID 1963881); conditions: Potency: viability; note: nearly all actives have a fitted effect of over 35% in size; for Viability: series mostly up to about 46 µM
# Summary of the method: as §1
# [9] = Quantitative highthroughput screen to assess conditional lethalithy of SEM cells grown in Human Plasma-Like Medium with dialyzed fetal bovine serum (HPLM+ds) (AID 1963882); note: nearly all actives have a fitted effect of over 35% in size; for Viability: series mostly up to about 46 µM
# Summary of the method: as §1
# [10] = Quantitative highthroughput screen to assess conditional lethalithy of SEM cells grown in RPMI1640 with unreated serum (RPMI+s) (AID 1963883); note: nearly all actives have a fitted effect of over 35% in size
# Summary of the method: as §1
# [11] = Quantitative highthroughput screen to assess conditional lethalithy of SEM cells grown in RPMI1640 with dialyzed fetal bovine serum (RPMI+ds) (AID 1963884); note: nearly all actives have a fitted effect of over 35% in size; for Viability: series mostly up to about 46 µM
# Summary of the method: as §1
# [12] = Cellular viability qHTS for adrenocortical cancer (ACC) cell line SW-13 (AID 1963989); conditions: SW-13 ACC cells viability, CellTiter-Glo, 48 h; activity (max response): active compounds read low; note: nearly all actives have a fitted effect of over 65% in size;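 for activity (max response): cells grown in serum-free medium with ITS supplement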
# Summary of the method: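 Luminescent ATP read-out (CellTiter-Glo, 20 min at room temperature) measured metabolically competent SW-13 cells after 48 h compound treatment. Final concentrations spanned up to 46 uM; bortezomib served as positive control.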
# [13] = Cellular viability qHTS for adrenocortical cancer (ACC) cell line NCI-H295R (AID 1963990); note: nearly all actives have a fitted effect of over 60% in size
# Summary of the method: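 IC50 and maximal efficacy derive from four-parameter logistic modelling of titration curves, with reads scaled between DMSO-only wells (0%) and doxorubicin hydrochloride (100% inhibition). Compounds spanned up to 46 uM over 48 h.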
# Potency is the fitted concentration of half-maximal effect.
compound,measurement,setting,value
CC(C)=CCC[C@@](C)(O)[C@H]1CC[C@]2(C)[C@@H]1[C@H](O)CC1[C@@]3(C)CC[C@H](O[C@@H]4O[C@H](CO)[C@@H](O)[C@H](O)[C@H]4O[C@@H]4O[C@H](CO)[C@@H](O)[C@H](O)[C@H]4O)C(C)(C)[C@@H]3CC[C@]12C (stereo partly specified),Potency,[1],inactive
same,Potency,[2],inactive
COc1cccc([C@@H](C)NCCCc2ccccc2Cl)c1,Potency,[1],14.8 µM (active)
same,Potency,[2],14.8 µM (active)
same,Potency,[3],inactive
same,Potency,[4],inactive
same,Potency,[5],inactive
same,Potency,[6],inactive
same,Potency,[7],inactive
same,Potency,[8],inactive
same,Potency,[9],inactive
same,Potency,[10],inactive
same,Potency,[11],inactive
O=C(O)Cc1nn(Cc2nc3cc(C(F)(F)F)ccc3s2)c(=O)c2nccnc12,Potency,[1],inactive
same,Potency,[2],inactive
C/C1=C\C[C@H](O[C@@H]2O[C@H](CO)[C@@H](O)[C@H](O)[C@H]2O)/C(C)=C/[C@H]2OC(=O)[C@H](C)[C@@H]2CC1,Potency,[1],inactive
same,Potency,[2],inactive
Nc1cc(C(F)(F)F)c(-c2cc(N3CCOCC3)nc(N3CCOCC3)n2)cn1,Potency,[1],2.06 µM (active) and 1.86 µM (active)
same,Potency,[2],1.46 µM (active) and 2.09 µM (active)
same,Potency,[3],1.87 µM (active)
same,Potency,[4],1.87 µM (active)
same,Potency,[5],1.18 µM (active)
same,Potency,[6],1.32 µM (active)
same,Potency,[7],1.32 µM (active)
same,Potency,[8],1.66 µM (active)
same,Potency,[9],0.935 µM (active)
same,Potency,[10],1.05 µM (active)
same,Potency,[11],0.833 µM (active)
same,Potency,[12],2 µM (active)
same,Potency,[13],3.16 µM (active)
C[C@@H]1O[C@@H](O[C@H]2[C@H](O)[C@@H](O)[C@H](OC3CCC4(C)C5CCC(C)(C(CO)OC6OC(CO)C(O)C(O)C6O)CC5=CCC4C3(C)C)O[C@@H]2CO)[C@H](O)[C@H](O)[C@H]1O (stereo partly specified),Potency,[1],inactive
same,Potency,[2],inactive
CN(C)CC(=O)N1CCC(c2ccc(NC(=O)c3ncc(C#N)[nH]3)c(C3=CCCCC3)c2)CC1,Potency,[1],73.1 nM (active) and 74.2 nM (active)
same,Potency,[2],41.1 nM (active) and 148 nM (active)
same,Potency,[3],inactive
same,Potency,[4],inactive
same,Potency,[5],inactive
same,Potency,[6],inactive
same,Potency,[7],inactive
COC(=O)C1=COC(O[C@@H]2O[C@H](COC(=O)/C=C/c3ccc(O)cc3)[C@@H](O)[C@H](O)[C@H]2O)C2C(CO)=CCC12 (stereo partly specified),Potency,[1],inactive
same,Potency,[2],inactive
NC1CCC(N[C@@H]2C[C@H]2c2ccccc2)CC1 (stereo partly specified),Potency,[1],inactive
same,Potency,[2],inactive
same,Potency,[3],inactive
same,Potency,[4],inactive
same,Potency,[5],inactive
same,Potency,[6],inactive
same,Potency,[7],inactive
same,Potency,[8],inactive
same,Potency,[9],inactive
same,Potency,[10],inactive
same,Potency,[11],inactive
same,activity (max response),[12],-23.4%
Cc1cccc(CN2CCN(C(c3ccccc3)c3ccc(Cl)cc3)CC2)c1 (stereo unspecified),Potency,[1],20.9 µM (active)
same,Potency,[2],11.9 µM (active) and 26.3 µM (active)
same,Potency,[3],inactive
same,Potency,[4],inactive
same,Potency,[5],inactive
same,Potency,[6],inactive
same,Potency,[7],inactive
same,Potency,[8],inactive
same,Potency,[9],inactive
same,Potency,[10],inactive
same,Potency,[11],inactive
same,Potency,[12],3.26 µM (active) and 28.2 µM (active)
C=C(C(=O)O)C1CCC2(C)CCCC(C)(O)C2C1 (stereo unspecified),Potency,[1],inactive
same,Potency,[2],inactive
CN(C1CCc2c(c3ccccc3n2CC(=O)O)C1)S(=O)(=O)c1ccc(F)cc1 (stereo unspecified),Potency,[1],inactive
same,Potency,[2],inactive
same,Potency,[3],7.43 µM (active)
same,Potency,[4],7.43 µM (active)
same,Potency,[5],5.9 µM (active)
same,Potency,[6],8.33 µM (active)
same,Potency,[7],14.8 µM (active)
same,Potency,[8],9.35 µM (active)
same,Potency,[9],inactive
CCC(=O)N1CCN(c2ccc(-n3c(=O)ccc4cnc5ccc(-c6cnc7ccccc7c6)cc5c43)cc2C(F)(F)F)CC1,Potency,[1],42.2 nM (active) and 36.2 nM (active)
same,Potency,[2],59.6 nM (active) and 102 nM (active)
same,Potency,[3],0.132 µM (active)
N[C@@H](Cn1ccc(=O)c(O)c1)C(=O)O,viability (% of control),[1],88% [at 4.97 µM]
same,"viability, % of control",[2],98% [at 4.97 µM]
O=C(C1CC1)N1CC[C@@H](Cc2n[nH]c(=O)n2-c2ccc(-c3ccc4occc4c3)cc2)C1,Potency,[1],inactive
same,Potency,[2],18.6 µM (active)
same,Potency,[3],inactive
same,Potency,[4],inactive
same,Potency,[5],inactive
same,Potency,[6],inactive
same,Potency,[7],inactive
same,Potency,[8],inactive
CC(C)(C)C(=O)Oc1ccc(S(=O)(=O)Nc2ccccc2C(=O)NCC(=O)O)cc1,Potency,[1],inactive
same,Potency,[2],inactive
same,Potency,[3],inactive
same,Potency,[4],inactive
same,Potency,[5],inactive
same,Potency,[6],inactive
same,Potency,[7],inactive
same,Potency,[8],inactive
same,Potency,[9],inactive
same,Potency,[10],inactive
same,Potency,[11],inactive
same,activity (max response),[12],1.32% and -4.44%
CN1CCN(c2cccc(Nc3nc4c(-c5ccc(S(C)(=O)=O)cc5)cccn4n3)c2)CC1,Potency,[1],146 nM (active) and 132 nM (active)
same,Potency,[2],130 nM (active) and 296 nM (active)
same,Potency,[3],inactive
CCCCNc1cc(C(=O)O)cc(S(N)(=O)=O)c1Oc1ccccc1,Potency,[1],inactive
same,Potency,[2],inactive
same,Potency,[3],inactive
same,Potency,[4],inactive
same,Potency,[5],inactive
same,Potency,[6],inactive
same,Potency,[7],inactive
same,Potency,[8],inactive
same,Potency,[9],inactive
same,Potency,[10],inactive
same,Potency,[11],inactive
same,activity (max response),[12],16.2% and -1.57%
same,Potency,[13],inactive
C=C1CC[C@H](O)CC1=C/C=C1\CCC[C@]2(C)[C@@H]([C@H](C)/C=C/[C@H](C)C(C)C)CC[C@@H]12,Potency,[1],8.2 µM (active)
same,Potency,[2],9.2 µM (active)
O=C(NCc1cccc(O)c1)c1cc2cc(F)ccc2[nH]1,Potency,[1],16.4 µM (active)
same,Potency,[2],13 µM (active)
